TMEM16A inh: TMEM16A chloride channel inhibitors, primary screen, cell-based, HTS. Anoctamin-1 (Mus musculus), Q8BHY3. HEK293 TMEM16A/YFP iodide influx fluorescence, ionomycin. normalized B-score (activity score, 25-100; higher = stronger inhibition) at 10 µM. 310,000 compounds, 1.2% hits. AID 588511, 2011;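 active = ratio plate-corrected score three or more library SD toward inhibition, starting fluorescence score within five deviations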;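 also: score derived from kinetic fluorescence span divided by baseline fluorescence per well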
Target sequence (Q8BHY3 whole entry, looked up): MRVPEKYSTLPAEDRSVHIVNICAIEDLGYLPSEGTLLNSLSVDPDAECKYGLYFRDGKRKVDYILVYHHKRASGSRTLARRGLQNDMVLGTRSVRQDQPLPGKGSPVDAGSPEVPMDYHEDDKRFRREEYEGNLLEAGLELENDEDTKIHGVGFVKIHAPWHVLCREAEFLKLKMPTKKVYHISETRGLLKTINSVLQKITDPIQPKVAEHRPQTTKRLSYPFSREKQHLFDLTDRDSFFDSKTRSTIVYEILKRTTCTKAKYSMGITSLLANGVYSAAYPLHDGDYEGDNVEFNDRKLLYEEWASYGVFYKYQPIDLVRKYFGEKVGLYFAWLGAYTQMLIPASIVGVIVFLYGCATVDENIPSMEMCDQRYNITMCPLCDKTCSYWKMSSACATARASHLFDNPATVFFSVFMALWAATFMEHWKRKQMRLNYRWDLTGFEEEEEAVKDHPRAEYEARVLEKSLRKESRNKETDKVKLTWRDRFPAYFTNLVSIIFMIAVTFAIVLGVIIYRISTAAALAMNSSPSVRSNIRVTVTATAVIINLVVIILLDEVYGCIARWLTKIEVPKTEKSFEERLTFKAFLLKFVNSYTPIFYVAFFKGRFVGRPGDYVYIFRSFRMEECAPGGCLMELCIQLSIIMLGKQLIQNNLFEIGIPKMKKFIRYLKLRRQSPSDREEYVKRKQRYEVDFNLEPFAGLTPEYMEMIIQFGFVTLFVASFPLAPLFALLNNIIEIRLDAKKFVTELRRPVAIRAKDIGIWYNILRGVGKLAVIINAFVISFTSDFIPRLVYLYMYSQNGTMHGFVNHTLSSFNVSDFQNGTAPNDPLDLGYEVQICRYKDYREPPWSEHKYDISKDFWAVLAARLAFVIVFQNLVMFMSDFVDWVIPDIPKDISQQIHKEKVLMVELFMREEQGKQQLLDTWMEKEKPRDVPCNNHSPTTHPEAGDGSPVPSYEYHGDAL
NR3A LBD binder: binders of NR3A ligand-binding domain, primary screen, biophysical, differential scanning fluorimetry, uHTS. Glutamate receptor ionotropic, NMDA 3A (GRIN3A) ligand-binding domain. NR3A LBD differential scanning fluorimetry, Tm shift; 0% = protein alone, 100% = glycine-bound protein. Tm shift relative to glycine control, % at 25 µM. 340,000 compounds, 2.5% hits;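 active = melting temperature shift of at least 10% of the positive control shift, at one fixed dose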
CRFBP-R2 block: antagonists of CRF-BP/CRF-R2 complex, primary screen, cell-based, HEK293, calcium dye fluorescence, uHTS. CRF-induced calcium fluorescence. inhibition, % at 11.8 µM. 350,000 compounds, 0.59% hits. AID 588475, 2011;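 active = inhibition of the ligand-induced calcium signal above about 50% at the single tested concentration, limit read from the data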
MPTP inh: mitochondrial permeability transition pore inhibitors, primary screen, biochemical, isolated mouse mitochondria, absorbance | Ca2+ swelling absorbance, 30 min | inhibition, % at 10 µM | 360,000 compounds, 1.4% hits | AID 602449, 2012;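 active = inhibition of 50% or more, scaled per plate between neutral and stimulator controls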
TMEM16A act: TMEM16A chloride channel activators or potentiators, primary screen, cell-based, HTS; B-score at 10 µM; 340,000 compounds, 0.3% hits; Anoctamin-1 (Mus musculus), Q8BHY3; HEK293 TMEM16A/YFP-H148Q/I152L, iodide quench fluorescence; active compounds read low;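 active = fluorescence-ratio B-score plate-corrected deviation score at least 3 library SD below zero, with starting fluorescence score within 5 deviations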;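 also: channel opened by trigger with iodide after compound preincubation; score built on the fluorescence ratio of max minus min over baseline; more negative score means more quench and so TMEM16A activation or potentiation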
CRFR2-BP ag: agonists of CRF-BP/CRF-R2 complex, primary screen, cell-based, HEK293, calcium dye fluorescence, uHTS; CRF-binding protein / CRF receptor 2 complex (human); calcium dye fluorescence (FLIPR); percent of saturating CRF peptide response; activation, % at 13.2 µM; 350,000 compounds, 0.46% hits;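 active = activation of at least 50%, plus an integration ratio under a set limit after plate pattern correction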
Of the large screens only hits and unclear results are named; the others gave an inactive call. Hits are enriched below; roughly 5.1% of the tested compounds scored in any of these assays.

COC(=O)C(C(=O)OC)c1ncccc1NS(=O)(=O)c1ccc(C)cc1	none (no result: TMEM16A inh, NR3A LBD binder, CRFBP-R2 block, TMEM16A act, CRFR2-BP ag)
COc1ccc(NS(=O)(=O)c2cccc(C(=O)NCc3ccccc3CN3CCCC3)c2)cc1	none (no result: TMEM16A inh)
O=C(O)c1cc(Cl)ccc1-c1ccc(/C=C/c2cc(C(F)(F)F)[nH]c(=O)n2)o1	CRFR2-BP ag 204.8
CCn1cc(/C=C(\NC(=O)c2ccccc2F)C(=O)NCCN2CCOCC2)c2ccccc21	none
Cc1cccc(-n2[nH]c(C)c(C=Nc3ccc4[nH]c(=O)[nH]c4c3)c2=O)c1	NR3A LBD binder 31.9
Cc1ccc(O)c(NC(=S)NC(=O)c2ccc(-c3ccc(Cl)cc3)o2)c1	NR3A LBD binder 29.4
C/C(=N\NC(=O)c1ccc(NS(=O)(=O)c2cccs2)cc1)c1ccc(C(C)(C)C)cc1	NR3A LBD binder 15
COC(=O)c1c(C)oc2ccc(N(C(=O)c3ccncc3)S(=O)(=O)c3ccc(C)cc3)cc12	TMEM16A inh 100
COc1ccc(CCNC(=O)CSc2nnc(Cn3c(=O)sc4ccccc43)n2C)cc1OC	NR3A LBD binder 11
CCCCN(C(=O)CCN1C(=O)C2CC=CCC2C1=O)c1c(N)n(CCCC)c(=O)[nH]c1=O (stereo not drawn)	none (no result: TMEM16A inh)
C[C@@H]1CN([C@H](C)CO)C(=O)c2cc(NC(=O)Nc3ccc(C(F)(F)F)cc3)ccc2O[C@H]1CN(C)S(=O)(=O)c1ccccc1	NR3A LBD binder 21.8 (no result: TMEM16A inh)
O=c1c2c(n3cnnc3n1-c1ccccc1)-c1ccccc1CC21CCCCC1	none
O=C1C(=Cc2cccs2)C(=O)c2ccccc21	CRFBP-R2 block 55
CC(C)CC(N)c1csc(NC(=O)Nc2ccccc2C(C)C)n1 (stereo not drawn)	none (no result: TMEM16A inh, NR3A LBD binder, CRFBP-R2 block, TMEM16A act, CRFR2-BP ag)
COc1ccccc1NC(=S)NC(=O)c1ccc(-c2ccc(Cl)cc2)o1	none
CC(=O)[C@@]1(O)CC[C@H]2[C@@H]3CCC4=CC(=O)CC[C@]4(C)[C@H]3[C@@H](O)C[C@@]21C	TMEM16A inh 100
Cc1cccc(-c2cc(N)n(-c3ccccc3)n2)c1	NR3A LBD binder 31 (no result: TMEM16A inh)
COc1cccc(NC(=O)CN(C)C(=O)CN2C(=O)NC3(CCCC3)C2=O)c1	NR3A LBD binder 14
CCC(C(=O)OCC(=O)Nc1ccc(F)cc1)c1ccccc1 (stereo not drawn)	none (no result: TMEM16A inh)
CC(=O)c1cccc(S(=O)(=O)N2CCC(C(=O)Oc3ccc(-c4nnco4)cc3)CC2)c1	none (no result: TMEM16A inh)
O=C(NCc1ccccn1)C1CCN(S(=O)(=O)c2cnc[nH]2)CC1	CRFBP-R2 block 63
COCC1CCN(C(=O)c2ccc3oc(C(C)C)nc3c2)C1 (stereo not drawn)	none (no result: TMEM16A inh, NR3A LBD binder, TMEM16A act)
CCCN(CCC)CCNC(=O)c1cc2c(-c3ccc(Cl)cc3)nn(C)c2s1	none
CC(=O)N1CCc2cc(S(=O)(=O)NC(CC(C)C)C(=O)N3CCCC3)ccc21 (stereo not drawn)	none
C(=Cc1c[nH]c2ccccc12)c1nccc2ccccc12	none (no result: TMEM16A inh)
CC(C)(C)OC(=O)NCCCCCc1nnc(SCc2ccccc2)o1	none
Cc1ccc(-c2csc(NC(=S)NC(=O)/C=C/c3ccco3)n2)cc1	NR3A LBD binder 17.4
CCOc1ccc(N(C)Cc2cc(=O)oc3ccc(OCC)cc23)cc1	none
Cc1cccc(OCCCC(=O)NC(C)C)c1	CRFBP-R2 block 82
N#Cc1cc(Oc2ccc3ccccc3c2)c(-n2nnc3ccccc32)cc1C#N	NR3A LBD binder 13
COC(=O)Nc1ccc(S(=O)(=O)N2CCCCC2)cc1	none
O=C(Nc1ccc(NC(=O)c2ccccc2O)cc1)Nc1ccc(F)cc1F	NR3A LBD binder 31.2
CCCN(C(=O)Cc1coc2cc(OC)ccc12)C1CCS(=O)(=O)C1 (stereo not drawn)	none (no result: TMEM16A inh)
CN(C(=O)c1cccc(NC(=O)Cc2ccc(NC(=O)C3CCCN(C(=O)CCc4ccccc4)C3)cc2)c1)C1CCCCC1 (stereo not drawn)	CRFBP-R2 block 67 (no result: TMEM16A inh, TMEM16A act)
COc1ccc(NC(=O)c2c(C)noc2C)cc1S(=O)(=O)N1CCCCC1	none (no result: TMEM16A inh, NR3A LBD binder, TMEM16A act)
CCOc1ccc(C(=O)Nc2ccc(-c3nc4ccccc4[nH]3)cc2)cc1[N+](=O)[O-]	NR3A LBD binder 212
Clc1ccc2c(SCC3CO3)c3ccccc3nc2c1 (stereo not drawn)	NR3A LBD binder 12.6 (no result: TMEM16A inh)
CCOc1ccc(CCNC(=O)C2CCCN(c3ncnc4c3nc3n4CCCCC3)C2)cc1 (stereo not drawn)	CRFBP-R2 block 115
NC(=O)C1CCCN(S(=O)(=O)c2ccc3ccccc3c2)C1 (stereo not drawn)	none
Cc1ccc(S(=O)(=O)N2CCN(CCc3ccncc3)CC2)cc1	NR3A LBD binder 11 (no result: TMEM16A inh)
Cc1ccc(CNC(=O)CCCn2nc(C)n3ccnc3c2=O)cc1	none
COc1ccc(C(=O)N/N=C/c2ccc(OC(=O)c3cccc4ccccc34)c([N+](=O)[O-])c2)cc1	NR3A LBD binder 12.1
COc1cc(NS(=O)(=O)c2ccc(NC(=S)NC(=O)c3sc4cc(F)ccc4c3Cl)cc2)nc(OC)n1	NR3A LBD binder 17.1
CCCOc1ccc(C(=O)NNC(=S)NC(=O)c2ccccc2)cc1	TMEM16A inh 100, CRFR2-BP ag 179.7
Cc1cc(CNC(=O)Cn2nc(C)c([N+](=O)[O-])c2C)c2ccccc2n1	none
O=C1S/C(=C\c2ccccn2)C(=O)N1Cc1ccccc1F	NR3A LBD binder 13
CC(C)N(C)c1ncnc2c1ncn2[C@H]1CN(Cc2ccc(-c3ccccc3)cc2)C[C@@H](CO)O1	none (no result: TMEM16A inh, NR3A LBD binder, CRFBP-R2 block, TMEM16A act, CRFR2-BP ag)
COc1ccc(S(=O)(=O)NCc2ccccn2)cc1OC	none
S=C(Nc1ccccc1)Nc1cc(Cl)ccc1Oc1ccccc1	none
Cc1cc(C)n2c(Nc3c(C)cccc3C)c(CC(C)C)nc2n1	none (no result: TMEM16A inh, NR3A LBD binder, CRFBP-R2 block, TMEM16A act, CRFR2-BP ag)
Cc1ccc(C)c(Nc2ccc(C(=O)NCCc3ccccc3)cn2)c1	none
O=C1c2ccccc2-c2onc3ccc(NCc4ccco4)c1c23	CRFR2-BP ag 148
S=c1[nH]nc(Cc2cccc3ccccc23)n1-c1ccccc1	TMEM16A act -7.2
COc1cccc(C(O)c2ncc(-c3ccc(Cl)cc3)[nH]2)c1 (stereo not drawn)	none (no result: TMEM16A inh, NR3A LBD binder, CRFBP-R2 block, TMEM16A act, CRFR2-BP ag)
COCCN(C(=O)COC(=O)c1cccs1)c1c(N)n(Cc2ccccc2)c(=O)[nH]c1=O	none
O=C(CCSc1ccc(Br)cc1)c1ccc(O)cc1	NR3A LBD binder 11.9
COc1ccc2nc(C)cc(SCC(=O)N/N=C/c3ccccc3)c2c1	none
Cc1ccccc1S(=O)(=O)Nc1nc2ccccc2nc1N1CCc2ccccc2C1	none
C=CC(=O)Oc1ccc(N2Cc3ccccc3C2=O)cc1	CRFBP-R2 block 97.5
CC1(C)C(=O)OC(c2cccn2-c2ccc([N+](=O)[O-])cc2)C2(CCCCC2)C1=O (stereo not drawn)	CRFR2-BP ag 263.1
Cc1ccc2cccc(Oc3ncnc4scc(-c5ccc(Cl)cc5)c34)c2n1	NR3A LBD binder 11.2
CN(C)c1ccc(C(CNS(=O)(=O)c2ccc3ccccc3c2)c2c[nH]c3ccccc23)cc1 (stereo not drawn)	NR3A LBD binder 16
